# Inconclusive results are not listed. Calls of active or inactive are those of the source. How the source made its calls: active means hit-call score of the fitted dose curve at least 0.9, where 1 is the maximum; inconclusive means response in the unintended direction; inactive means score below 0.9.
# Molecular target: zebrafish Estrogen Receptor (ER1), esr1 (gene 259252) (UniProt P57717)
# Test: ATG_zfER1_EcoTox2: Attagene TRANS-FACTORIAL EcoTox-2 HepG2 Assay for zebrafish Estrogen Receptor (ER1)
# Description: ATG_EcoTox2 is a cell-based, multiplexed assay created by modifying the existing Attagene TRANS-FACTORIAL system to include a panel of nuclear receptors from some or all the following species: human (Homo sapiens), african clawed frog (Xenopus laevis), rainbow trout (Oncorhynchus mykiss), japanese medaka (Oryzias latipes), and zebrafish (Danio rerio). The ECOTOX2-FACTORIAL format uses HepG2, a human liver cell line, with measurements taken at 24 hours after chemical dosing in a 24-well plate. ATG_zfER1_EcoTox2 is one of 29 assay components calculated in the ATG_EcoTox2 assay. It is designed to make measurements of mRNA induction, a form of inducible reporter, as detected with fluorescence intensity signals by Reverse transcription polymerase chain reaction (RT-PCR) and Capillary electrophoresis technology.The assay endpoint ATG_zfER1_EcoTox2 was analyzed in the positive analysis fitting direction relative to DMSO as the negative control and baseline of activity. Using a type of inducible reporter, measures of mRNA for gain-of-signal activity can be used to understand the reporter gene at the transcription factor-level as they relate to the gene ER. Furthermore, this assay endpoint can be referred to as a primary readout, because this assay has produced multiple assay endpoints where this one serves a reporter gene function. To generalize the intended target to other relatable targets, this assay endpoint is annotated to the nuclear receptor intended target family, where the subfamily is steroidal.
# Human liver HepG2 cells are transiently transfected with multiple reporter transcription units (MRTUs) in 6-well plates using FuGene 6 reagent (Roche; 3 ml FuGene/1 mg DNA). The MRTU constructs are regulated by a cis-regulating element (promoter). Each RTU expresses a GAL4-UAS that regulates the transcription of a nearby target reporter gene sequence. A major difference between the CIS and TRANS system is that in CIS activities of endogenous TFs are measured, whereas the TRANS assay evaluates changes in activities of exogenous, chimeric NR-Gal4 proteins. […] At the end of 24 hour incubation, total RNA was isolated using TriZol reagent (Invitrogen). The isolated RNA is then reverse-transcribed using oligo(dT) primer and Mo-MLV reverse transcriptase (Invitrogen) with DNAse I (Ambion) treatment for 30 min. The one-tenth of the produced cDNA was amplified by PCR using Taq DNA polymerase (Invitrogen) and two reporter sequence-specific primers. The PCR products were fluorescently labeled by primer extension with 6-arboxyfluorescein (6-FAM) 5'-labeled reporter sequence-specific primer (2 min at 95 C, 20 s at 68 C and 10 min at 72 C) and these products were digested with 5U of HpaI (New England Biolabs) for 2h at 37 C. The fragments were purified using Qiaquick PCR columns (Qiagen), analyzed on an ABI 3130xL genetic analyzer (Applied Biosystems) with peak positions identified by using a set of X-rhodamine (ROX)-labeled MapMarker1000 molecular weight standards (BioVentures). The raw capillary electrophoresis data was processed using Attagraph software (Attagene).
# Sequence of zebrafish Estrogen Receptor (ER1), esr1 (gene 259252) (P57717 whole entry, looked up): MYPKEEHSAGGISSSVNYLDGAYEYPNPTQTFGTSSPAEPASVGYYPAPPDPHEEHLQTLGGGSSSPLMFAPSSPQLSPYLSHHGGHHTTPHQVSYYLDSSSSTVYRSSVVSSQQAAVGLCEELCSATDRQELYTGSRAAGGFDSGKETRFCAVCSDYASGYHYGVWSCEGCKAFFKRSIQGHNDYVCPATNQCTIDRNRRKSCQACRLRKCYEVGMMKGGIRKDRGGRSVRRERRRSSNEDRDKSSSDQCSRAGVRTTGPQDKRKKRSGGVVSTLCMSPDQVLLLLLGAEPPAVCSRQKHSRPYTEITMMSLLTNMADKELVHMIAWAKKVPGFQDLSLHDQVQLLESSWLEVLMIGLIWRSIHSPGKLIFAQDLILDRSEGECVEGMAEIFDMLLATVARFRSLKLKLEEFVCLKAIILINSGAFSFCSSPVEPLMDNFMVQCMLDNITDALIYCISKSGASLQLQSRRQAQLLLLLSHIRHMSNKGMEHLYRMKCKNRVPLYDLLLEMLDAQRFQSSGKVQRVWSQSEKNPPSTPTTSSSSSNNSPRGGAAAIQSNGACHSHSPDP
row,Structure (SMILES),outcome
1,C[C@@H]1C[C@H]2[C@@H]3CCC4=CC(=O)C=C[C@]4(C)[C@@]3(F)[C@@H](O)C[C@]2(C)[C@@]1(O)C(=O)COP(=O)(O)O,inactive
2,CC(C)(Oc1ccc(C2CC2(Cl)Cl)cc1)C(=O)O (centres undefined),inactive
3,C=C(c1ccc(C(=O)O)cc1)c1cc2c(cc1C)C(C)(C)CCC2(C)C,inactive
4,CC(C)(Oc1ccc(CCNC(=O)c2ccc(Cl)cc2)cc1)C(=O)O,inactive
5,CC(C)(Oc1ccc(Cl)cc1)C(=O)O,inactive
6,CC(c1cc2ccccc2s1)N(O)C(N)=O (centres undefined),inactive
7,Cc1ccc(C)c(OCCCC(C)(C)C(=O)O)c1,inactive
8,CC(C)OC(=O)C(C)(C)Oc1ccc(C(=O)c2ccc(Cl)cc2)cc1,inactive
9,C[C@]12C=CC(=O)C=C1CC[C@@H]1[C@@H]2C(=O)C[C@@]2(C)[C@H]1CC[C@]2(O)C(=O)CO,inactive
